This is an account of results in PubChem BioAssay AID1850 (Southern Research Specialized Biocontainment Screening …, 2009).

Structures are written as SMILES. The whole screen tested about 310,000 compounds, of which about 1,000 (0.32%) were called active. Only a sample is shown. Potency and affinity values are given separately. Values without a mark were called inactive. How the calls were made is not given here.

This assay can be described thus: Inhibition of PhoP regulon, Salmonella typhi GFP reporter cells, confirmation, 4 h (AID 1850).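 Further: 0% = induced wells with vehicle and 100% = uninduced wells.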 The conditions noted are these: Salmonella Typhi PhoP-promoter GFP reporter, fluorescence, at 50 µM, hits give high values.
The term inhibition denotes the change of the read-out against control, counted positive when it falls. For the molecule `O=C1CC(c2ccccc2Cl)CC(O)=C1C=Nc1ccccc1` (centres undefined), the inhibition is -11%. As for `O=C(Cc1ccccc1)N/N=C/c1ccc(-c2ccc([N+](=O)[O-])cc2)o1`, the figure is -11.9%. Take `CC(=O)Nc1ccc(/C=N/NC(=O)CCN2CCN(c3ccccc3)CC2)cc1`: the inhibition was 3.88%.

As to `Cc1nc2ccccn2c1C(=O)N/N=C/c1ccc([N+](=O)[O-])cc1`, the inhibition was 2.94%. As for `O=C(CCN1CCN(c2ccccc2)CC1)N/N=C/c1ccccc1O`, the figure is -12.1%. On to `Cc1nc2ccccn2c1C(=O)N/N=C/c1ccccc1[N+](=O)[O-]`, for which the inhibition is 5.76%. As for `O=C(COc1ccccc1)N/N=C/c1ccc([N+](=O)[O-])o1`, the figure is 3.11%; as for `Cc1cc(C)cc(OCC(=O)N/N=C/c2ccc([N+](=O)[O-])o2)c1`, -6.8%; as for `O=C(CNc1cccc([N+](=O)[O-])c1)N/N=C/c1ccc([N+](=O)[O-])o1`, 17.3%. Turning to `COc1cc(Nc2nc3ccccc3nc2NS(=O)(=O)c2ccc([N+](=O)[O-])cc2)cc(OC)c1OC`, the inhibition was 6.03%.

Consider `CN(Cc1ccccc1)CC(O)COc1ccc(CNCCc2cccnc2)cc1` (centres undefined), for which the inhibition is 9.53%. Consider `Cc1ncc(CCl)c2c1OC(C)(C)OC2`, for which the inhibition was 5.02%. As for `COc1ccc(NC(=O)NCc2cccnc2)c(OC)c1`, the figure is -7.58%; as for `O=C(Cc1ccccc1)Nc1nccs1`, -0.57%. Turning to `Cc1cc(OC(C)C(=O)N2C[C@H]3C[C@@H](C2)c2cccc(=O)n2C3)c2c(C)c(C)c(=O)oc2c1` (some centres undefined), the inhibition was -6.28%. As for `CC(C)Cc1nnc(NC(=O)CCC(=O)N2CCN(c3ccccn3)CC2)s1`, the figure is -13%; as for `O=[N+]([O-])c1cccnc1NCCc1c[nH]c2ccccc12`, -3.53%. The value for `Cc1cc(NC(=O)CSCC(=O)N2CCN(c3cccc(C(F)(F)F)c3)CC2)no1` was 6.28%.

Consider `CCCC(=O)Nc1ccc(C(=O)N/N=C/c2ccc([N+](=O)[O-])o2)cc1`, for which the inhibition was 14.4%. As for `O=C(N/N=C/C=C/c1ccccc1[N+](=O)[O-])c1cccs1`, the figure is -2.89%.

Regarding `O=C(N/N=C/c1ccc([N+](=O)[O-])o1)c1ccc2c(c1)OCO2`, the inhibition is 3.54%. The value for `C/C(=N/NC(=O)C(O)(c1ccccc1)c1ccccc1)c1ccc([N+](=O)[O-])o1` was -14%; that for `O=C(N/N=C/C=C/c1ccc([N+](=O)[O-])cc1)c1cccs1` was 6.74%. As for `O=C(CN1CCCCCCC1)N/N=C/c1ccc([N+](=O)[O-])o1`, the figure is 8.07%. As for `CCOC(=O)N/N=C(\C)c1ccc(C)o1`, the figure is -8.47%; as for `NC(=O)N/N=C/c1ccc([N+](=O)[O-])o1`, 1.06%; as for `COc1ccc(C2C(C(C)=O)=C(O)C(=O)N2Cc2ccccc2)c(OC)c1` (centres undefined), -1.09%. On to `Cc1ccc([C@@H]2[C@@H]3C(=O)N(C)C(=O)[C@@H]3[C@]3(Cc4ccccc4)C(=O)N(Cc4ccccn4)CC(=O)N23)o1`, for which the inhibition is 5.99%. As for `COc1ccccc1N1CCN(C2CCCN(C(=O)c3cc(C4CC4)on3)C2)CC1` (centres undefined), the figure is -1.91%; as for `O=C(C[n+]1cc(-c2ccccc2)n2c1CCCCC2)c1ccc(Br)cc1`, -5.28%. For `CCOC(=O)N1CCN(C(=O)c2cn(CC)c3ccc(S(=O)(=O)N4CC(C)CC(C)C4)cc3c2=O)CC1` (centres undefined), the inhibition is -8.02%. `O=C(COC(=O)CCN=C1NS(=O)(=O)c2ccccc21)NC1CCCCCCC1`: the inhibition was 2.68%. The value for `COc1cccc(NC(=S)NC(=O)Cc2ccc(Cl)cc2)c1` was -3.77%; that for `CCOC(=O)N/N=C/c1ccc(C)o1` was -0.31%; that for `COC(=O)N/N=C/c1ccc([N+](=O)[O-])o1` was 10.7%. Turning to `Cc1ccc2c(c1)C(=O)CC(O)(C(F)(F)F)O2` (centres undefined), the inhibition was -10.7%. `O=C(Nc1ccccc1)c1ccc(OC(=O)c2cc3ccccc3o2)cc1`: the inhibition is 1.84%. On to `COc1ccc(OC(=O)c2cc3ccccc3o2)cc1`, for which the inhibition was 3.29%. The value for `CC(=O)Nc1cccc(C(=O)Nc2cccnc2)c1` was 5.55%.

Regarding `CC(=O)OCC1OC(n2cc(F)c(=O)[nH]c2=O)C(OC(C)=O)C1OC(C)=O` (centres undefined), the inhibition was -1.38%. `Nc1cn(C2OC(CO)C(O)C2O)c(=O)[nH]c1=O` (centres undefined): the inhibition is 5.11%.

Regarding `COc1ccccc1N1CCN(c2ccc(Cl)nn2)CC1`, the inhibition is 8.78%. As to `Cc1ccc(C(=O)N/C(=C\c2ccccc2)C(=O)NCCCn2ccnc2)cc1`, the inhibition was -1.23%. As to `NC1=NC[C@@H](Cc2ccc(O)cc2)N1CCc1cccc2ccccc12`, the inhibition was -7.1%. As for `NCCCC[C@H]1CN=C(N)N1CCC12CC3CC(CC(C3)C1)C2`, the figure is 27.2%. The value for `NC1=NC[C@@H](Cc2ccc(O)cc2)N1CCC12CC3CC(CC(C3)C1)C2` was -4.88%. As for `NC1=NC[C@H](Cc2ccc(O)cc2)N1CCc1cccc(F)c1`, the figure is -13.5%; as for `COc1ccccc1N1CCN(C(=O)Cn2nc(C(F)(F)F)c3c2CCC3)CC1`, -10.5%. Turning to `COc1cccc(C(=O)Nc2ccc(NC(=O)Cc3ccccc3)cc2)c1`, the inhibition was -3.24%. As for `CC(CC12CC3CC(CC(C3)C1)C2)NCc1ccccc1O` (centres undefined), the figure is 0.38%; as for `CC(NCc1ccncc1)C12CC3CC(CC(C3)C1)C2` (centres undefined), 2.47%. As for `NS(=O)(=O)c1cccc(NC(=O)CC23CC4CC(C2)CC(CC(=O)Nc2cccc(S(N)(=O)=O)c2)(C4)C3)c1`, the figure is 4.03%; as for `c1ccc(-c2nc(NC3CCCC3)c3ccccc3n2)cc1`, 3.11%; as for `c1ccc(CN2CCC(Nc3ncnc4sccc34)CC2)cc1`, -4.42%. The value for `c1ccc(CN2CCC(Nc3nc(-c4cccnc4)nc4ccccc34)CC2)cc1` was 1.57%. As to `c1ccc(CNc2nc(-c3cccs3)nc3ccccc23)cc1`, the inhibition was -0.13%. `O=C1N(CN2CCC3(CC2)OCCO3)c2ccccc2C12OCCCO2`: the inhibition is 1.71%. As to `Cc1ccc(NC(=O)N2CCN(c3ncccc3C(F)(F)F)CC2)cc1`, the inhibition is 1.6%. Turning to `C=CCNC(=O)C1CC(=O)N(c2ccc(OCc3ccccc3Cl)cc2)C1` (centres undefined), the inhibition was 0.85%. For `COc1ccc(C2NC(=O)Cc3cc(OC)c(OC)cc32)cc1OC` (centres undefined), the inhibition was -3.77%. For `Nc1ccc(C(=O)OCc2nc3c(ccc4ccccc43)[nH]2)cc1`, the inhibition is 0.78%. `CN(C)CCNc1oc(COc2ccc(Cl)cc2)nc1C#N`: the inhibition was 8.61%. Regarding `Cc1cccc(OCc2nc(C#N)c(NCCN(C)C)o2)c1`, the inhibition is -1.98%. For `Cc1ccc(S(=O)(=O)N2CCCC(C(=O)NCCc3ccc(S(N)(=O)=O)cc3)C2)cc1` (centres undefined), the inhibition is -14.1%. The value for `COc1ccc(-c2cc(C(=O)N(C)Cc3ccccc3F)c3ccccc3n2)cc1OC` was -13.2%; that for `CCCn1nnc(NC(=S)NC(=O)/C=C/c2ccco2)n1` was -16%.

`CC1=NN(c2nc3ccccc3[nH]2)C(=O)/C1=C/N(C)C`: the inhibition was -13.6%. As to `Cc1nn(-c2nc3ccccc3[nH]2)c(=O)c2ccccc12`, the inhibition was -19.2%.

Regarding `CN1CC(C(=O)c2ccc(F)cc2)C(c2c(F)cccc2Cl)C1` (centres undefined), the inhibition is 7.43%. The value for `CCOC(=O)c1ccccc1NC(=O)CSc1nnc(C(C)C)n1CC` was 1.44%; that for `CC(C)C[C@H](NC(=O)NCc1ccccc1Cl)C(=O)O` was 2.59%; that for `Cc1ccc2c(c1)c1c(n2CC(O)CNC(CO)(CO)CO)CCCC1` (centres undefined) was -13.1%. `Cc1ccc2c(c1)c1c(n2CC(O)CNC2CCCC2)CCCC1` (centres undefined): the inhibition is 14.4%.

As to `Cc1ccc2c(c1)c1c(n2CC(O)CN2CCCCCC2)CCCC1` (centres undefined), the inhibition was -2.65%. As for `Cc1ccc2c(c1)c1c(n2CC(O)CN2CCOCC2)CCCC1` (centres undefined), the figure is 5.45%; as for `Cc1cc(C(=O)COC(=O)c2ccc(N)cc2)c(C)n1-c1c(C)n(C)n(-c2ccccc2)c1=O`, -9.39%.

Consider `CSc1nc(N2CCOCC2)cc(N2CCOCC2)n1`, for which the inhibition was 2.38%. As for `COc1ccc(Br)c(C(=O)NC2CCCC2)c1`, the figure is 2.12%; as for `CCC(CC)C(=O)NCc1ccc(OC)cc1`, 22.8%. As for `O=C1CN(C(=O)/C=C/c2cccc(Cl)c2)c2ccccc2N1`, the figure is 8.09%; as for `O=C(CS(=O)(=O)c1ccc(F)cc1)NCc1ccccc1`, -1.23%; as for `Cc1ccc(-c2nn(-c3ccccc3)cc2CSC(=N)N)cc1`, 17.4%. As for `OCc1cn(-c2ccccc2)nc1-c1ccc(-c2nn(-c3ccccc3)cc2CO)cc1`, the figure is -10.8%; as for `CNC(=O)NC(=O)COC(=O)c1ccccc1OCc1ccccc1`, 0.41%. With `Oc1ccc(/C=N/Nc2ccnc3cc(Cl)ccc23)c(O)c1`, the inhibition was -3.01%. The value for `CC(=O)N1CCC(=NNc2ccnc3cc(Cl)ccc23)CC1` was 0.99%; that for `Oc1ccc(Nc2ccnc3cc(Cl)ccc23)cc1` was -4.09%. `C/C(=N\Nc1cccc2cccnc12)c1ccc(N)cc1`: the inhibition is 10.3%. For the molecule `C/C(=N/Nc1ccnc2cc(Cl)ccc12)c1ccc(O)cc1`, the inhibition is -22.6%. As for `CCOC(=O)N1CCN(c2ccnc3cc(Cl)ccc23)CC1`, the figure is -0.34%; as for `Cc1noc(C)c1C(=O)NCCC1=CCCCC1`, 1.2%.

Turning to `Cn1nnnc1SCCNC(=O)C1CCC(=O)N(Cc2ccc(Cl)cc2)C1` (centres undefined), the inhibition is -10.8%.

Consider `COc1ccc(NC(=O)C2CC(c3ccc(Cl)cc3)=NO2)cc1` (centres undefined), for which the inhibition is 7.66%. As to `COc1cccc(OCC(O)CNC(C)c2ccccc2)c1` (centres undefined), the inhibition was 6.91%. On to `COc1ccc(OCC(O)CNC(C)c2ccccc2)cc1` (centres undefined), for which the inhibition was 1.46%. The value for `CC(C)c1ccc(OCC(O)CNC(C)c2ccccc2)cc1` (centres undefined) was 1.07%. `Cc1ccc(OCC(O)CNC(C)c2ccccc2)cc1C` (centres undefined): the inhibition is -6.36%.

On to `NCC(O)COCCC12CC3CC(CC(C3)C1)C2` (centres undefined), for which the inhibition is -0.98%. As for `CC(NCC(O)COCc1ccc(Cl)cc1)c1ccccc1` (centres undefined), the figure is -6.47%.
